The panel holds about 79,000 compounds, 15% with a hit somewhere; the sample as a whole holds those more often. A number with no mark means an inactive call. Activity calls are given as the source filed them. No stated cut-off is given here; in the data, active means growth inhibition above about 70%; inactive means the rest.
Legend:
[1] = NCI Yeast Anticancer Drug Screen. Data for the rad50 strain (AID 155);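 further: 0% = growth of vehicle-only cultures of the same strain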; conditions: S. cerevisiae rad50 strain growth inhibition, stronger effect = higher value
In short: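 Readout: growth inhibition relative to vehicle-treated cultures. Compound exposure was carried out in a genetically defined yeast strain deficient in DNA damage repair.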

[2] = NCI Yeast Anticancer Drug Screen. Data for the mec2-1 strain (AID 157); conditions: S. cerevisiae mec2-1 strain, stronger effect = higher value
In short: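 Strain: mec2-1 (DNA repair/cell cycle alteration). Compound exposure, then growth measured; inhibition expressed relative to vehicle.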

[3] = NCI Yeast Anticancer Drug Screen. Data for the sgs1 mgt1 strain (AID 161);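 further: 0% = growth of cultures given vehicle only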; conditions: S. cerevisiae sgs1 mgt1 strain, stronger effect = higher value
In short: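 Genetically altered yeast, compound exposure, growth inhibition relative to vehicle.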

[4] = NCI Yeast Anticancer Drug Screen. Data for the cln2 rad14 strain (AID 165);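 further: 0% = growth equal to vehicle treated cultures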; conditions: S. cerevisiae cln2 rad14 strain, stronger effect = higher value
In short: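 Compounds are applied to the cln2 rad14 yeast strain, and growth is then compared with that of vehicle-treated cultures to give inhibition.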

[5] = NCI Yeast Anticancer Drug Screen. Data for the bub3 strain (AID 167); conditions: S. cerevisiae bub3 mutant strain, stronger effect = higher value
In short: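 Readout: yeast growth inhibition, expressed relative to vehicle-only wells. The test organism is a mutant strain from a panel with lesions in DNA repair or checkpoint genes.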

[6] = NCI Yeast Anticancer Drug Screen. Data for the mlh1 rad18 strain (AID 175); conditions: S. cerevisiae mlh1 rad18 strain growth inhibition, stronger effect = higher value
In short: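 Read-out is yeast growth inhibition, calculated against vehicle-only controls. The compound was applied to a strain engineered with DNA damage repair alterations.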

[7] = at 5.0 µM (retest, dose inferred, filed as 0.5)
[8] = at 50.0 µM (retest, dose inferred, filed as 5.0)

Compound | growth inhibition [1, 7] [%] | growth inhibition [1, 8] | growth inhibition ([1]; at 50.0 µM) | growth inhibition [2, 7] [%] | growth inhibition [2, 8] | growth inhibition ([2]; at 50.0 µM) | growth inhibition [3, 7] [%] | growth inhibition [3, 8] | growth inhibition ([3]; at 50.0 µM) | growth inhibition [4, 7] [%] | growth inhibition [4, 8] | growth inhibition ([4]; at 50.0 µM) | growth inhibition [5, 7] [%] | growth inhibition [5, 8] | growth inhibition ([5]; at 50.0 µM) | growth inhibition [6, 7] [%] | growth inhibition [6, 8] | growth inhibition ([6]; at 50.0 µM)
C/C(=C\c1ccccc1Cl)c1ccccn1 | 2 | 67% | 86.2% (active) | 2 | 49% | 89.6% (active) | 6 | 71% (active) | 80.7% (active) | -7 | 7% | -44.5% | 33 | 98% (active) | 96.8% (active) | 10 | 27% | 83% (active)
CC1=C(C(=O)Nc2ccc([N+](=O)[O-])cc2)C(c2ccccc2F)C(C(=O)Nc2ccc([N+](=O)[O-])cc2)=C(C)N1 | 19 | 19% | 56.4% | 5 | 5% | 74.3% (active) | 2 | 2% | 52% | 6 | 6% | 64% | -1 | -1% | 60% | -2 | -2% | 28.1%
C/C=C/c1cc2c(cc1O)CC[C@@H]1[C@@H]2CC[C@]2(C)[C@@H](O)CC[C@@H]12 | 25 | 97% (active) | 89% (active) | 12 | 98% (active) | 92% (active) | 11 | 97% (active) | 90.7% (active) | 6 | 97% (active) | 92.7% (active) | 22 | 99% (active) | 91.3% (active) | 24 | 97% (active) | 86.7% (active)
CCCCN(CCCC)CC(O)Cc1cc2ccccc2c2ccccc12 (stereo not given) | 0 | 65% | 90.7% (active) | 1 | 44% | 48.6% | -4 | 92% (active) | 99.1% (active) | -7 | 42% | 62.6% | 0 | 47% | 94.4% (active) | 18 | 91% (active) | 98.4% (active)
CC[N+]1(C)CC2CCC(CC2)C1 (stereo not given) | -2 | -5% | -1.6% | -3 | -3% | 35% | -4 | -2% | 7.2% | -4 | -6% | 72% (active) | -3 | 2% | -7.15% | -4 | -3% | 7.35%
OC1CC2OC2C1O (stereo not given) | -2 | 3% | -6.25% | -5 | 3% | 3.75% | -2 | 1% | -4.95% | -1 | -1% | 69.6% | 2 | 7% | 18.6% | -1 | 2% | -11.4%
CCOC(=S)SSC(=S)NCCNC(=S)SSC(=S)OCC | 9 | 40% | 70.7% (active) | 4 | 72% (active) | 36.5% | 13 | 86% (active) | 79.8% (active) | -1 | 30% | 73.1% (active) | 4 | 91% (active) | 2.55% | 11 | 78% (active) | 76.4% (active)
Cc1cc(C)nc(/C=C/c2ccccc2)c1 | -1 | -10% | 98.5% (active) | 1 | 7% | 96.6% (active) | -9 | 22% | 98.6% (active) | -1 | 16% | 94.1% (active) | 18 | 29% | 97.1% (active) | 10 | 18% | 97.8% (active)
Cc1cnc2cccc(Cl)c2c1Cl | 3 | 27% | 80.8% (active) | 17 | 11% | 28.4% | 19 | 6% | 35.5% | -42 | 4% | 34% | -4 | 14% | 27% | -15 | 31% | 20.6%
C[n+]1c(-c2ccc(/C=N/NC(=O)c3ccc(C(=O)N/N=C/c4ccc(-c5cn6ccccc6[n+]5C)cc4)nc3)cc2)cn2ccccc21 | 35 | 99% (active) | 99.2% (active) | 14 | 99% (active) | 98.8% (active) | 35 | 99% (active) | 98.8% (active) | 34 | 99% (active) | 99% (active) | 24 | 99% (active) | 98.9% (active) | 50 | 99% (active) | 99.1% (active)

From PubChem BioAssay (NCI)
